Assay outcomes as filed in PubChem BioAssay.
In the library only some 2.9% were active in any assay of this set; here they are far more common.
MITF TRPM1 HTS: increases MITF-driven TRPM1 promoter luciferase signal. SK-MEL-5 TRPM1-promoter luciferase, 24 h; % of positive control, neutral wells = 0. activation, % at 12.5 µM. actives 0.75% (n = 300,000). AID 588334;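 active = mean activation of at least 80% with every replicate also reaching 80%; inconclusive = mean reaches 80% but some replicate falls short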
PfHsp90 yeast 2: growth inhibition of yeast expressing Plasmodium Hsp90; S. cerevisiae expressing PfHsp90, BacTiter-Glo ATP, 48 h; yeast lacking PDR1 and PDR3 efflux regulators; inhibition, % at 9.4 µM; actives 0.32% (n = 310,000);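 active = every replicate shows inhibition above about 80%, whatever the replicate mean, limit read from the data; inconclusive = mean inhibition reaches the set limit but some replicate falls short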
NSD2 inh: NSD2 (human) methyltransferase inhibition. inhibition, % at 12.5 µM. actives 0.54% (n = 310,000). NSD2 peptide methylation, AlphaScreen, 120 min. O96028. AID 743445; in the data active = inhibition above about 50%
N-glyco inh: N-linked glycosylation inhibition. D54 ERlucT glycosylation luciferase reporter, 24 h; percent of 100 nM tunicamycin response. reporter increase, % at 12.5 µM. actives 0.23% (n = 360,000). AID 588692;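 active = mean luciferase reporter signal, scaled so untreated is 0 and the glycosylation-blocking control 100, at or above a set limit in every replicate; inconclusive = mean reaches the limit but not every replicate does; inactive = mean below the limit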;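 note: luciferase carries N-glycosylation sites so blocking glycosylation raises the light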
Wnt act: activators of Wnt/beta-catenin signaling. Wnt/beta-catenin reporter cell assay, activator, plate reader. activation, % at 9.35 µM. actives 1.2% (n = 300,000). AID 743398; in the data active = activation above about 30%, passing the limit was not always enough; inconclusive = no clear call, values can overlap the other calls
TRPM1 prom inh: MITF TRPM1 promoter inhibition in SK-MEL-5 cells; SK-MEL-5 TRPM1 promoter luciferase, 24 h; inhibition, % at 12.5 µM; actives 0.83% (n = 330,000); AID 488899;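 active = mean inhibition across replicates of 60% or more, whatever share of single replicates reaches that level; inconclusive = some that reach 60%, reason not given; inactive = mean inhibition across replicates below 60%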
Each line names hits and unclear results; the compound was inactive in the other large screens.

CC1=C(CO)C(=O)OC([C@@H](C)C2CC[C@H]3C4C[C@H]5O[C@]56[C@@H](O)C=CC(=O)[C@]6(C)C4CC[C@]23C)C1 (stereo not given in full)	TRPM1 prom inh 106 (no result: NSD2 inh)
O=C(NC1CCCC1)C1CCN(S(=O)(=O)c2ccccc2)CC1	none
O=c1c2ccccc2cnn1-c1nc2ccccc2[nH]1	TRPM1 prom inh 93
CC(=O)C(C)n1c(CN2CCN(C(=O)c3ccco3)CC2)nc2c1c(=O)n(C)c(=O)n2C (stereo not given)	none
Cc1ccc(NC(=O)CCNC(=O)c2ccco2)cc1	none (no result: Wnt act)
S=C(N/N=C/c1cccs1)NC1CC2CCC1C2 (stereo not given)	Wnt act 34.0 (no result: MITF TRPM1 HTS)
C/C(=N\NC(=O)c1ccc2c(c1)OCCO2)c1ccccc1	Wnt act 47.3 (no result: MITF TRPM1 HTS)
CC(C)(C)S(=O)(=O)c1cnc(-c2ccc(Cl)cc2)nc1N	MITF TRPM1 HTS inconclusive, Wnt act 39.1
C[C@]12Cc3ccccc3C1CC1=N[C@@H](c3ccccn3)O[C@@]13C[C@@H]2C(=O)N3C1CCN(Cc2ccccc2)CC1 (stereo not given in full)	none (no result: MITF TRPM1 HTS, PfHsp90 yeast 2, NSD2 inh, N-glyco inh, TRPM1 prom inh)
CN(C)CCCNC(=O)c1ccc(-c2nc(-c3ccc(Cl)cc3)cs2)cc1	TRPM1 prom inh 83 (no result: MITF TRPM1 HTS, NSD2 inh)
CC(C)NCC(O)Cn1c2c(c3ccccc31)CCc1c-2cnn1-c1ccccc1 (stereo not given)	TRPM1 prom inh 85 (no result: Wnt act)
Cc1csc2c(=O)sc(NC(=O)c3ccco3)nc12	none (no result: MITF TRPM1 HTS)
COc1ccc(OCc2cc(C(=O)NCC(C)(C)N3CCOCC3)no2)c(Cl)c1	none
Cc1ccc(C(=O)NCC(=O)OCC(=O)c2ccccc2)s1	none
Cc1ccc(NC(=S)N/C(=N/S(=O)(=O)c2ccccc2)c2ccccc2)cc1	none
O=c1c2ccccc2oc2cc(-c3ccc(CN4CCOCC4)cc3)ccc12	MITF TRPM1 HTS inconclusive, Wnt act inconclusive (no result: NSD2 inh)
CC(C)(C)S(=O)(=O)N1C[C@@H]2CC/C=C\C/C(c3ccccc3)=C\2[C@H]1CCO	N-glyco inh 38 (no result: NSD2 inh)
CN(C)c1ccc(NC(=O)/C=C/c2ccccc2Cl)cc1	MITF TRPM1 HTS 92, Wnt act 42
CCOC(=O)C1(Cc2cccc(OC)c2)CCCN(C(=O)c2cc(C)on2)C1 (stereo not given)	none
COc1ccccc1C(=O)NC(=O)COc1ccc([N+](=O)[O-])cc1	none
CC(CN1CCN(CC(C)C(=O)c2ccccc2)CC1)C(=O)c1ccccc1 (stereo not given)	none
Cc1cc(NC(=O)COC(=O)Cn2[nH]c(=O)c3ccccc3c2=O)c([N+](=O)[O-])cc1C	none
Cc1ccc(S(=O)(=O)N[C@H](C(=O)NC2CCC(C)CC2)C(C)C)cc1 (stereo not given in full)	none
COc1ccc(Oc2c(OC)cc([N+](=O)[O-])c3ncccc23)cc1	none
Cc1ccc(SC2=C(N(C)C)C(=O)c3ccccc3C2=O)cc1	NSD2 inh 93 (no result: MITF TRPM1 HTS)
O=C(Nc1ccc2c(c1)CCC2)c1ccc(F)c(S(=O)(=O)N2CCOCC2)c1	Wnt act 83.0
COc1ccc(C(=O)Nc2cccc(C)c2)cc1	Wnt act 58 (no result: MITF TRPM1 HTS)
Cc1ccc(OCC(=O)c2ccc3c(c2)CCCC3)cc1C	MITF TRPM1 HTS 96.6
COc1ccc(/C=C/C(=O)c2ccccc2O)cc1	MITF TRPM1 HTS 141 (no result: NSD2 inh, Wnt act)
C/C(=N\NC(=O)C(C)Oc1ccc([N+](=O)[O-])cc1)c1ccccn1 (stereo not given)	TRPM1 prom inh 83 (no result: PfHsp90 yeast 2, Wnt act)
CC1CCC(C(C)C)C(OC(=O)C[n+]2cc(-c3ccc(Cl)cc3)n3c2CCCCC3)C1 (stereo not given)	TRPM1 prom inh 87 (no result: Wnt act)
O=C(/C(=C/O)N=Nc1ccccc1)c1ccc(Cl)cc1	PfHsp90 yeast 2 106
FC(F)(F)c1cc(CCN2CCNC[C@@H]2CC2CCCCC2)cc(C(F)(F)F)c1	TRPM1 prom inh 64 (no result: NSD2 inh)
CCCCc1ccc(S(=O)(=O)NC(=O)C2(C)CCN2C(=O)Cc2ccccc2)cc1 (stereo not given)	none (no result: MITF TRPM1 HTS, PfHsp90 yeast 2, TRPM1 prom inh)
COc1cccc(-n2nnnc2SCC(=O)Nc2ccc(OC)cc2OC)c1	none (no result: MITF TRPM1 HTS)
CC(C)C(=O)OC1CCS(=O)(=O)c2sccc21 (stereo not given)	none
O=C(CSc1nnc(C2CC2)n1C1CC1)c1ccc(Br)s1	Wnt act 32.6
O/C(=C\c1ccc2ccccc2n1)c1ccc(O)cc1O	Wnt act 43 (no result: NSD2 inh)
CCN1CCN(C(=O)c2cc(COc3ccc(C(C)=O)cc3OC)on2)CC1	Wnt act 38
CCOC(=O)c1c(C)[nH]c(N=Nc2cccc(C)c2)c1C	MITF TRPM1 HTS 102.9 (no result: NSD2 inh, Wnt act)
O=C(Nc1nc2c(F)c(F)c(F)cc2s1)c1ccco1	MITF TRPM1 HTS inconclusive
COc1ccc(NC(=O)C2(C)CCN2C2Cc3ccccc3C2)cc1OC (stereo not given)	none (no result: MITF TRPM1 HTS, PfHsp90 yeast 2, TRPM1 prom inh)
O=C(N/N=C/c1cc([N+](=O)[O-])ccc1O)c1cccc2cc[nH]c12	TRPM1 prom inh 74
Nc1c(C(=O)c2ccc(Br)s2)oc2ccccc12	Wnt act 35
COC(=O)c1cc(=O)nc(NN=C2c3ccccc3-c3ccccc32)s1	none (no result: MITF TRPM1 HTS, PfHsp90 yeast 2, TRPM1 prom inh)
